# Laboratory results as given in PubChem BioAssay (NCATS).
# Records with an inconclusive call do not appear. Unmarked numbers belong to inactive results. The source made the active and inactive calls. Calls come from the whole dose curve; as a rule, active = well fitted inhibition curve with a large enough effect; inconclusive = small, poorly fitted or top-dose-only effect; inactive = no such curve, though single readings can be large or run the other way. Starred links: 1 amine or outer side, 2 acyl side, 3 side chain; linkers in the order of their positions; H or OH if unused. Positions of bridges follow the written chain, without caps; N, C: chain ends. Non-standard residues stand in square brackets, D forms with d. Residues, ends and D or L forms follow the SMILES beside them. ξ: configuration not given here. *: point of attachment. X3 = C[C@@H](Oc1ccc([C@H](N[*:1])C(=O)[*:2])cc1)[C@]1(/C=C\C(=O)[*:3])CO1; d(aIle) = CC[C@H](C)[C@@H](N)C(=O)O; X2 = CC(C)[C@@H](O)C(C)C(=O)*; ξNMeF = CNC(Cc1ccccc1)C(=O)O; ξT = CC(O)C(N)C(=O)O; ξS = NC(CO)C(=O)O
# Biological target: Nuclear receptor subfamily 1 group I member 3 (Homo sapiens) (UniProt Q14994)
# Assay: qHTS for Constitutive Androstane Receptor (CAR) Antagonist screened against the NCATS CANVASS Library (AID 1347372);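 for activity change, negative = inhibition: cells stimulated with 50 nM CITCO agonist so inhibition reflects antagonism; luciferase from CYP2B6 promoter reporter driven by hCAR in HepG2 cells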
# Conditions: HepG2-hCAR-CYP2B6 luciferase, CITCO-stimulated antagonist mode; series mostly up to 46.1 µM; activity change, negative = inhibition: at the top concentration
# From the text: Natural products and their derivatives continue to be wellsprings of nascent therapeutic potential. However, many laboratories have limited resources for biological evaluation, leaving their previously isolated or synthesized compounds largely or completely untested. To address this issue, the Canvass library of natural products was assembled (https://tripod.nih.gov/canvass), in collaboration with academic and industry researchers, for quantitative high-throughput screening (qHTS) across a diverse set of cell-based and biochemical assays. The pure (>85% purity by liquid chromatography/mass spectrometry [LC/MS]) Canvass library of 346 natural products were submitted by 45 academic laboratories and companies around the world. We collected pure natural products to circumvent deconvolution and structure elucidation due to time and resource limitations. The library was formatted into 1536-well plates and evaluated in 50 qHTS (in an 11-pnt concentration series) bioassays with broad scope of disease-relevant mechanisms. The resulting data set from 50 different assays was then systematically analyzed to identify overall trends and specific natural products with interesting biological activities. Reported herein are the results of each individual qHTS and their corresponding assay protocol. The constitutive androstane receptor (CAR) is a nuclear receptor which regulates multiple drug metabolizing enzymes (DMEs) and transporters. Activating CAR will generally increase the transcription and subsequent translation of CYP2B6 and CYP3A4. These two DMEs represent about 50% of the drug metabolizing potential in the body. […] Recently, there have also been studies performed indicating CARs role in energy metabolism and cancer therapy. Therefore, inducing or inhibiting CAR's activity could have a potential effect on diabetes and/or cancer. National Center for Advancing Translational Sciences (NCATS), Rockville, MD National Institute of Health (NIH), Bethesda, Maryland
# Material: A double-stable (hCAR and CYP2B6-2.2kb) transfected cell line, derived from human hepatoma (HepG2) cells, was utilized for the duration of the quantitative high-throughput screens. The HepG2-CYP2B6-hCAR cells suspended in DMEM culture medium supplemented with 10% FBS, 5 ug/mL blasticidin, 0.5 mg/mL geneticin, 100 U/mL penicillin and 100 ug/mL streptomycin. CAR Antagonist assay protocol: 1. In a 1536 well, tissue culture treated white solid bottom plates (Greiner Bio-One North America), 4 uL of engineered HepG2-hCAR-CYP2B6 cell solution (final concentration 2500 cells / well) was dispensed using the Multidrop Combi dispenser (Thermo Fisher Scientific). 2. The assay plates were incubated for 4hr at 37C, 5% CO2 to allow the cells to acclimate and attach. 3. Compounds were pin transferred (~23 nL volume) to the assay plates via Wako Pin-tool (Wako Automation, Richmond VA) equipped with a 1536 pin head. The compounds were transferred to columns 5-48 resulting in a final concentration ranging from 0.6nM to 92uM. 4. One uL of CITCO, was added using a Flying Reagent Dispenser to generate a final concentration of 50 nM CITCO inside each well. 5. The assay plates were incubated at 37C, 5% CO2 for 24hr. 6. To measure cell viability, 1 uL of CellTiter-Fluor (Promega) reagent was then added to the assay plates (column 1-48, rows 1-32). The assay plates were incubated for 1hr at 37C, 5% CO2. 7. A first readout of fluorescence signal was acquired via the ViewLux (PerkinElmer) plate reader using a FITC dichroic mirror, excitation 405/10 nm filter, and emission 540/25 nm filter; and using 65 light energy, 1 second exposure, and 2x binning settings. 8. To measure CAR activation, 4 uL of ONE-Glo reagent (Promega) was added to the assay plates (column 1-48, rows 1-32). The assay plates were further incubated at room temperature for 30 min. 9. A second readout of luminescence signal was acquired via the ViewLux plate reader using a clear emission filter, 10 second exposure, 2x binning settings. […]
# % is set by controls: 0 for no effect and ±100 for the full control effect; potency is the fitted concentration of half-maximal effect.
# Chain of Nuclear receptor subfamily 1 group I member 3 (Homo sapiens) (Q14994 whole entry, looked up): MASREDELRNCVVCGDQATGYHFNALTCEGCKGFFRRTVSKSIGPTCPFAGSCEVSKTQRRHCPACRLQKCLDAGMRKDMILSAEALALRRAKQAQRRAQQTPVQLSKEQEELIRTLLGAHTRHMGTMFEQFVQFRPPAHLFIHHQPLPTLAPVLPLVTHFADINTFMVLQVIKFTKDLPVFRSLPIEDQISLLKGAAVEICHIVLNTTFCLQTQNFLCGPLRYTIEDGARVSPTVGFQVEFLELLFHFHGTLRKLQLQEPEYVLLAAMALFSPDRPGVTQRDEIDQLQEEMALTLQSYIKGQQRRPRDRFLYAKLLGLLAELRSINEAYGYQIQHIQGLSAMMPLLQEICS
Compound,Potency,"activity change, negative = inhibition"
C[C@]12CCC3[C@@H](CC[C@@H]4C[C@@H](O)CC[C@]34CO)[C@@]1(O)CC[C@@H]2C1=CC(=O)OC1 (some centres undefined),4.17 µM (active),–
CO[C@@H](/C=C/CC/C=C/C(=O)O)[C@@H](O)[C@H](C)/C=C(\C)[C@H](O)[C@H](C)C(=O)CCCC1CC(=O)NC(=O)C1,–,2.04%
C/C=C(\C)C(=O)O[C@@H]1[C@@H](O)[C@@H]2O[C@H]3[C@H](O[C@@H](CCCCC)CCCCCCC(=O)CCC(=O)OC[C@@H](O2)[C@H]1OC(=O)/C=C/c1ccccc1)O[C@H](C)[C@H](OC(C)=O)[C@@H]3O,0.0524 µM (active),–
C=CC(C)(C)[C@@]12C[C@H]3C(=O)N/C(=C/c4cnc[nH]4)C(=O)N3[C@@H]1Nc1ccccc12,20.9 µM (active),–
C=C[C@H]1CN2CCc3c([nH]c4cccc(OC)c34)[C@@H]2C[C@@H]1/C(=C\OC)C(=O)OC,–,55.2%
c1ccc2nc3c(cc2c1)[nH]c1ccccc13,–,218%
C/C=C1/CN2CC[C@@]34c5ccccc5N(C)[C@@H]3[C@@H]2C[C@@H]1[C@H]4C(=O)OC,–,31.3%
CC[C@]12C=CCN3CC[C@]4(C(=C(C(=O)OC)C1)Nc1ccccc14)[C@@H]32,–,-7.44%
COC1C(O)C(C)OC(OC2C(Oc3cccc4c(O)c5c(=O)oc6ccc(C)c7c(=O)oc(c34)c5c67)OC(C)C(O)C2O)C1O (centres undefined),11.7 µM (active),–
C1=C2CCCN[C@H]2C2CC1[C@H]1CCCCN1C2 (some centres undefined),–,-0.93%
CCCC[C@@H](C)/C=C1/CN2CCC[C@H]2[C@@](C)(O)[C@@H]1O,–,13%
CC(C)CC1C(=O)O[C@H](C(C)C)C(=O)N(C)C(CC(C)C)C(=O)O[C@@H](C(C)C)C(=O)N(C)C(CC(C)C)C(=O)O[C@H](C(C)C)C(=O)N(C)C(CC(C)C)C(=O)O[C@@H](C(C)C)C(=O)N1C (some centres undefined),20.9 µM (active),–
CO[C@H]([C@@H](C)[C@H]1O[C@]1(C)C[C@H](C)/C=C/C=C(\C)[C@H]1O[C@@H](CC(=O)O)CC[C@@H]1C)[C@@H](C)O,–,128%
CC[C@H]1CN2CCc3c([nH]c4cccc(OC)c34)[C@@H]2C[C@@H]1/C(=C\OC)C(=O)OC,–,67.3%
CO[C@@]12c3c(C)cc(O)c4c(=O)occ(c34)C(=O)[C@@H]1[C@]13COC(=O)c4c(O)cc(C)c(c41)C(=O)[C@H]2[C@@H]3OC(C)=O,–,5.36%
C[C@]12CC(O)C3[C@@H](CCC4C[C@@H](O)CC[C@@]43CO)[C@@]1(O)CC[C@@H]2C1=CC(=O)OC1 (some centres undefined),10.5 µM (active),–
C/C=C/[C@@H]1[C@H]2C[C@@H](C)CC[C@@H]2C(C)=C[C@H]1C(=O)c1c(O)c(-c2ccc(O)cc2)c[nH]c1=O,–,7.34%
CO[C@H]1[C@H](O[C@H]2CC[C@]3(C=O)[C@H]4CC[C@]5(C)[C@@H](C6=CC(=O)OC6)CC[C@]5(O)[C@@H]4CC[C@]3(O)C2)O[C@H](C)[C@H](O)[C@@H]1OC,0.295 µM (active),–
CCCC[C@@H]1CC[C@H]2CCCC(CCCO)N12 (some centres undefined),–,-5.7%
CC[C@@H]1CN2CCc3c([nH]c4cccc(OC)c34)[C@@H]2C[C@@H]1/C(=C\OC)C(=O)OC,–,80.6%
C/C(=C\[C@H](C)C(=O)C[C@H](O)CC1CC(=O)NC(=O)C1)[C@@H]1OC(=O)/C=C/CC/C=C/C=C/[C@@H]1C,0.741 µM (active),–
CC[C@H](C)[C@H]1NC(=O)[C@@H](NC(=O)C(C)[C@H](O)C(C)C)[C@@H](C)OC(=O)C2COC(=O)CNC(=O)/C=C\[C@]3(CO3)[C@@H](C)Oc3ccc(cc3)[C@H](NC1=O)C(=O)N(C)C(Cc1ccccc1)C(=O)NC(C(C)O)C(=O)N2 (some centres undefined) (X2-T[d(aIle)][X3][ξNMeF][ξT][ξS]; ester 1-C; linker 3-6 via G),–,-6.83% [at 27.5 µM]
CCCCC1CC[C@H]2CCCC(CCC)N12 (some centres undefined),–,0.905%
CO[C@H]1C[C@H](O[C@H]2[C@@H](O)C[C@H](O[C@H]3CC[C@]4(C=O)[C@H]5CC[C@]6(C)C(C7=CC(=O)OC7)CC[C@]6(O)[C@@H]5CC[C@]4(O)C3)O[C@@H]2C)O[C@H](C)[C@H]1O[C@H]1C[C@@H](OC)[C@@H](O[C@@H]2O[C@H](CO)[C@@H](O)[C@H](O)[C@H]2O)[C@@H](C)O1 (some centres undefined),0.417 µM (active),–
COC1=C(C2=C(OC)C(=O)c3cc4c(c(O)c3C2=O)C(=O)O[C@H](C)C4)C(=O)c2c(cc3c(c2O)C(=O)O[C@H](C)C3)C1=O,–,1.1% [at 15.4 µM]
O[C@H]1C=C[C@@]23CCN(Cc4cc5c(cc42)OCO5)[C@@H]3C1,–,11.3%
C=CC(C)(C)[C@@]12C[C@H]3C(=O)N/C(=C\c4cnc[nH]4)C(=O)N3[C@@H]1Nc1ccccc12,–,-51.9%
C[N+](C)(C)CCc1c[nH]c2ccccc12,–,-1.76%
C[C@]12CC(O)C3[C@@H](CC[C@@H]4C[C@@H](O)CC[C@]34CO)[C@@]1(O)CC[C@@H]2C1=CC(=O)OC1 (some centres undefined),4.17 µM (active),–
